Data published in PubChem BioAssay (Tox21).
Records with an inconclusive call do not appear. Values without a mark were called inactive. Active and inactive are the calls of the source. The call rests on the fitted dose curve; in most records, active means well fitted curve in the direction sought with a large enough effect in the repeat runs; inconclusive means weak or mixed curves; inactive means no such curve, though single readings can be large; an effect the other way counts as inactive or inconclusive.

Experiment: qHTS assay to identify small molecule antagonists of the estrogen related receptor (ERR) signaling pathway (AID 1224819; further: nearly all actives have a fitted effect of over 50% in size;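 on activity change, negative = inhibition: luminescence from an ERR-driven luciferase reporter measured with One-Glo reagent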)
Conditions: ERR reporter cell line, luciferase inhibition; series mostly up to 46.1 µM; activity change, negative = inhibition: at the top concentration
How it was run: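 ERR reporter cell line (NTP) plated at 2,000 cells/well, settled 6 h at 37C/5% CO2, then exposed to LOPAC compounds for 18 h at 37C. One-Glo luciferase luminescence read after 30 min at room temperature.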
On the % scale 0 is the no-effect control and ±100 the full control effect; potency means the concentration at half of the fitted maximal effect.

Structure (SMILES) | activity change, negative = inhibition [%] | Potency
CCCN(CCC)CCc1ccc(O)c(O)c1 | 17.2 | 
CN(N=O)c1ccc(O)c(O)c1 | -23.7 | 
Clc1cc(I)cc(Cl)c1NC1=NCCN1 | -2.74 | 
O=C(O)[C@@H]1CCN1 | 14.2 | 
C[N+]1(C)CCc2cc3c(cc2[C@H]1[C@@H]1OC(=O)c2c1ccc1c2OCO1)OCO3 | 9.04 | 
CC(C)Oc1cccnc1N(C)C1CCN(Cc2ccccc2)CC1 | -22 | 
COc1ccc2c(c1O)-c1cccc3c1[C@@H](C2)N(C)CC3 | -2.22 | 
CC(C)(O)[C@@H]1[C@H]2OC(=O)[C@@H]1[C@]1(O)C[C@H]3O[C@]34C(=O)O[C@H]2[C@]14C (tested in a mixture with another compound) | 13.4 | 
NCCc1ccc(S(=O)(=O)F)cc1 | 1.71 | 
C[N+](C)(C)CC#CCN1CCCC1=O | 6.57 | 
COc1cc(C(O)CN)ccc1O (stereo not given) | 8.18 | 
NCCc1c[nH]c2ccc(O)cc12 | 6.95 | 
C[C@H](Cc1ccc2c(c1)OC(C(=O)O)(C(=O)O)O2)NC[C@H](O)c1cccc(Cl)c1 | 11.6 | 
CCCN1CCC[C@@H](c2cccc(O)c2)C1 | 8.89 | 
NCCc1c[nH]c2ccccc12 | 9.72 | 
COc1ccc(CNC(=O)/C=C/c2ccc3[nH]cc(CCN(C)C)c3c2)cc1 | -3.79 | 
COc1ccc2[nH]c3c(c2c1)CCNC3 | -2.88 | 
COc1ccc2c(c[n+](C)c3c4cc5c(cc4ccc23)OCO5)c1OC |  | 9.08 µM (active)
C[C@H]1C2Cc3ccc(O)cc3[C@@]1(C)CCN2CC1CC1 | 15 | 
NC(=NCCC[C@H](N)C(=O)O)N[N+](=O)[O-] | 5.46 | 

Structure (SMILES) | activity change, negative = inhibition [%] | Potency
Oc1ccc2c3c1O[C@H]1c4[nH]c5c(c4C[C@@]4(O)[C@@H](C2)N(CC2CC2)CC[C@]314)C[C@@]1(O)[C@H]2Cc3ccc(O)c4c3[C@@]1(CCN2CC1CC1)[C@H]5O4 | 7.01 | 
Cc1sc2ccccc2c1CC1=NCCN1 | -9.66 | 
CNCCc1c[nH]c2ccc(O)cc12 | -6.87 | 
CCOC(=O)c1ncn2c1[C@@H]1CCCN1C(=O)c1cc(OC)ccc1-2 | -18.3 | 
Nc1ncnc2c1ncn2[C@@H]1O[C@H](COP(=O)(O)CP(=O)(O)OP(=O)(O)O)C(O)[C@H]1O (stereo not given in full) | 8.18 | 
C[N+]1(C)CCC(OC(=O)C(c2ccccc2)c2ccccc2)CC1 | -2.63 | 
CC(C)CC(NP(=O)(O)O[C@@H]1O[C@@H](C)[C@H](O)[C@@H](O)[C@H]1O)C(=O)NC(Cc1c[nH]c2ccccc12)C(=O)O (stereo not given in full) | 18 | 
CN1C2CCC1CC(OC(c1ccccc1)c1ccccc1N)C2 (stereo not given) | 2.56 | 
CCN1C[C@@]2(COC)C3[C@@H](OC)C4[C@H]1C3([C@@H]1C[C@@]3(O)[C@H](OC(=O)c5ccccc5)[C@@H]1[C@]4(OC(C)=O)[C@@H](O)[C@@H]3OC)[C@H](OC)C[C@H]2O | 9.89 | 
CC(C)(C)OC(=O)NC1[C@H]2CNC[C@@H]12 (stereo not given in full) | 8.05 | 
S=C(NC1CCCCC1)N1CCC(c2cnc[nH]2)CC1 | -21.3 | 
N[C@@]1(C(=O)O)CC[C@@H](C(=O)O)C1 | 14 | 
C[N+]1(C)CCN(c2ccccc2)CC1 | 0.801 | 
C=CCN1CCC23c4c5ccc(O)c4O[C@H]2C(=O)CC[C@@]3(O)C1C5 (stereo not given in full) | 11.1 | 
OCc1cnc[nH]1 | 6.79 | 
C#CCOC(=O)C1=CCCN(C)C1 | 45.7 | 
CCCN1CCc2cc(O)cc3c2[C@H]1Cc1ccc(O)c(O)c1-3 | 0.475 | 
CS(=N)(=O)CC[C@H](N)C(=O)O (stereo not given in full) | 8.94 | 
NC1CCc2cc(O)c(O)cc2C1 (stereo not given) | 7.36 | 
O=C(N[C@H]1CN2CCC1CC2)c1ccc(Cl)cc1 | -17.6 | 

Experiment: qHTS assay to identify small molecule agonists of the estrogen related receptor (ERR) signaling pathway (AID 1224820)
Conditions: ERR reporter cell line, luciferase agonist mode; series mostly up to 46.1 µM; activation: at the top concentration
How it was run: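 After 6 h plating (2,000 cells/well) and 18 h compound treatment at 37 C, ERR cells were lysed with One-Glo and luminescence read after 30 min at room temperature.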

Structure (SMILES) | activation [%] | Potency
CCCN(CCC)CCc1ccc(O)c(O)c1 | 21.7 | 
CN(N=O)c1ccc(O)c(O)c1 | -25.5 | 
Clc1cc(I)cc(Cl)c1NC1=NCCN1 | -6.96 | 
O=C(O)[C@@H]1CCN1 | 15.5 | 
C[N+]1(C)CCc2cc3c(cc2[C@H]1[C@@H]1OC(=O)c2c1ccc1c2OCO1)OCO3 | 9.45 | 
CC(C)Oc1cccnc1N(C)C1CCN(Cc2ccccc2)CC1 | -22.8 | 
COc1ccc2c(c1O)-c1cccc3c1[C@@H](C2)N(C)CC3 | 3.27 | 
CC(C)(O)[C@@H]1[C@H]2OC(=O)[C@@H]1[C@]1(O)C[C@H]3O[C@]34C(=O)O[C@H]2[C@]14C (tested in a mixture with another compound) | 14.4 | 
NCCc1ccc(S(=O)(=O)F)cc1 | 12.2 | 
C[N+](C)(C)CC#CCN1CCCC1=O | 10.1 | 
COc1cc(C(O)CN)ccc1O (stereo not given) | 8.65 | 
NCCc1c[nH]c2ccc(O)cc12 | 7.11 | 
C[C@H](Cc1ccc2c(c1)OC(C(=O)O)(C(=O)O)O2)NC[C@H](O)c1cccc(Cl)c1 | 15 | 
CCCN1CCC[C@@H](c2cccc(O)c2)C1 | 9.62 | 
NCCc1c[nH]c2ccccc12 | 12.5 | 
COc1ccc(CNC(=O)/C=C/c2ccc3[nH]cc(CCN(C)C)c3c2)cc1 | 1.92 | 
COc1ccc2[nH]c3c(c2c1)CCNC3 | -4.61 | 
COc1ccc2c(c[n+](C)c3c4cc5c(cc4ccc23)OCO5)c1OC | -98 | 
C[C@H]1C2Cc3ccc(O)cc3[C@@]1(C)CCN2CC1CC1 | 18.7 | 
NC(=NCCC[C@H](N)C(=O)O)N[N+](=O)[O-] | 6.36 | 

Structure (SMILES) | activation [%] | Potency
Oc1ccc2c3c1O[C@H]1c4[nH]c5c(c4C[C@@]4(O)[C@@H](C2)N(CC2CC2)CC[C@]314)C[C@@]1(O)[C@H]2Cc3ccc(O)c4c3[C@@]1(CCN2CC1CC1)[C@H]5O4 | 6.87 | 
Cc1sc2ccccc2c1CC1=NCCN1 | -9.46 | 
CNCCc1c[nH]c2ccc(O)cc12 | -6.62 | 
CCOC(=O)c1ncn2c1[C@@H]1CCCN1C(=O)c1cc(OC)ccc1-2 | -27.6 | 
Nc1ncnc2c1ncn2[C@@H]1O[C@H](COP(=O)(O)CP(=O)(O)OP(=O)(O)O)C(O)[C@H]1O (stereo not given in full) | 8.67 | 
C[N+]1(C)CCC(OC(=O)C(c2ccccc2)c2ccccc2)CC1 | -2.78 | 
CC(C)CC(NP(=O)(O)O[C@@H]1O[C@@H](C)[C@H](O)[C@@H](O)[C@H]1O)C(=O)NC(Cc1c[nH]c2ccccc12)C(=O)O (stereo not given in full) | 21.9 | 
CN1C2CCC1CC(OC(c1ccccc1)c1ccccc1N)C2 (stereo not given) | 0.147 | 
CCN1C[C@@]2(COC)C3[C@@H](OC)C4[C@H]1C3([C@@H]1C[C@@]3(O)[C@H](OC(=O)c5ccccc5)[C@@H]1[C@]4(OC(C)=O)[C@@H](O)[C@@H]3OC)[C@H](OC)C[C@H]2O | 11.1 | 
CC(C)(C)OC(=O)NC1[C@H]2CNC[C@@H]12 (stereo not given in full) | 9.94 | 
S=C(NC1CCCCC1)N1CCC(c2cnc[nH]2)CC1 | -22.4 | 
N[C@@]1(C(=O)O)CC[C@@H](C(=O)O)C1 | 17 | 
C[N+]1(C)CCN(c2ccccc2)CC1 | 4.57 | 
C=CCN1CCC23c4c5ccc(O)c4O[C@H]2C(=O)CC[C@@]3(O)C1C5 (stereo not given in full) | 4.98 | 
OCc1cnc[nH]1 | 22.8 | 
C#CCOC(=O)C1=CCCN(C)C1 |  | 22 µM (active)
CCCN1CCc2cc(O)cc3c2[C@H]1Cc1ccc(O)c(O)c1-3 | 1.11 | 
CS(=N)(=O)CC[C@H](N)C(=O)O (stereo not given in full) | -0.0241 | 
NC1CCc2cc(O)c(O)cc2C1 (stereo not given) | 7.37 | 
O=C(N[C@H]1CN2CCC1CC2)c1ccc(Cl)cc1 | -23 | 
